# This is part of a sample that, as a whole, favours compounds with a hit. Of some 83,000 tested, about 20% had one in any assay.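 Percent growth is the endpoint: 0 to 100 indicates growth inhibition (40 means 60% inhibition), 0 means no net growth, and negative values indicate cell death.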 A number with no mark means an inactive call. The source made the active and inactive calls. How the source made its calls: active means growth percent below 10; inactive means the rest.
# Key:
# Test in all cases: NCI-60 one-dose screen, 48 h (100 = growth as untreated, 0 = no growth, -100 = all killed)
# Conditions in all cases: 10 µM unless noted
# NCI-H23 lung = system: NCI-H23 lung
# NCI-H226 lung = system: NCI-H226 lung
# NCI-H322M lung = system: NCI-H322M lung
# HOP-62 NSCLC = system: HOP-62 NSCLC
# NCI-H460 lung = system: NCI-H460 lung
# HOP-92 NSCLC = system: HOP-92 NSCLC
# NCI-H522 lung = system: NCI-H522 lung
# A549/ATCC NSCLC = system: A549/ATCC NSCLC
# 786-0 renal = system: 786-0 renal
# COLO 205 colon = system: COLO 205 colon
SMILES,growth (NCI-H23 lung),growth (NCI-H226 lung),growth (NCI-H322M lung),growth (HOP-62 NSCLC),growth (NCI-H460 lung),growth (HOP-92 NSCLC),growth (NCI-H522 lung),growth (A549/ATCC NSCLC),growth (786-0 renal),growth (COLO 205 colon)
COc1ccc2nc(-c3ccc(-c4noc(-c5cc(OC)c(OC)c(OC)c5)n4)cc3)[nH]c2c1,63.8%,86%,101%,76.8%,56.3%,76.2%,74.9%,45.8%,77.8%,78.4%
Cc1nn(-c2ccccc2)c(Oc2c(Cl)cccc2Cl)c1/C=N/N=c1\sc2ccccc2n1C,72.5%,53.3%,82.2%,83.6%,17.4%,60.3%,65.5%,47.5%,50.8%,40.8%
Cn1cc(-c2nc(-c3c[nH]c4c(Cl)nccc34)cs2)c2cc(Br)ccc21,99.8%,81.4%,93.2%,82%,80.2%,91.2%,78.7%,66.6%,84.6%,90.4%
COc1ccc(-c2nc(S(=O)(=O)c3ccccc3)c(S(=O)CC(=O)N3CCC(C)CC3)o2)cc1 (stereo not given),54.1%,80.3%,73.2%,76.6%,80.4%,-22.6% (active),-86.6% (active),77.4%,10.3%,48.7%
Cc1ccc(-n2c3c(c(-c4ccccc4)c2-c2ccccc2)C2=NCCN2C=N3)cc1,84.2%,72%,96.6%,97.6%,90.9%,87%,80.2%,93.7%,95%,101%
Cn1ccnc1C(=O)/C=C/c1ccc(CC(=O)Nc2ccc(Cl)cc2)cc1,19.2%,76.7%,6.08% (active),-21.2% (active),-27.6% (active),72%,6.86% (active),6% (active),11.3%,7.39% (active)
O=C(O)c1ccc2c(c1)C(=O)N(Cc1ccccc1)C2=O,98.5%,92.7%,96%,95.8%,102%,86.2%,91.4%,101%,95.5%,107%
CC(=O)O[C@H]1Cc2c([nH]c3ccccc23)[C@@H](c2ccc(Cl)cc2)N1C(=O)CCNC(C)(C)C,84.5%,69%,65.9%,69.1%,37.5%,14.1%,63.9%,76.3%,53.1%,53.7%
CCCC/C=N/NC(=S)NCc1ccccc1,103%,98.6%,105%,82.1%,101%,93.6%,94.6%,97.9%,102%,100%
Cc1ccc(NS(=O)(=O)c2ccc(-c3cnc(C4CC4)o3)cc2)cc1C(F)(F)F,72.8%,77.9%,88.7%,60.7%,55.8%,83.3%,39.9%,55.2%,85.5%,67.5%
COC(=O)/C=C1\S/C(=N\NC(=O)c2cc3ccc2/C=C\c2ccc(cc2)/C=C\3)N(Cc2ccccc2)C1=O,77.4%,64.8%,93.3%,77.2%,93.7%,75.5%,15.9%,77%,49.6%,72.7%
COc1cccc(-c2nc3occn3c2-c2ccnc(NCCCNS(=O)(=O)c3ccc(C(F)(F)F)cc3)n2)c1,99.3%,80.5%,99.4%,103%,89.8%,104%,86.9%,89.7%,86.8%,70%
CCN(CC)CCCC(C)Nc1cc(O)cc2cccnc12 (stereo not given),98.8%,112%,110%,104%,108%,89.4%,125%,96.2%,118%,74.5%
c1ccc2c(-c3c[nH]c4ccccc34)c3c(cc2c1)[nH]c1ccccc13,69.9%,86.2%,83.7%,60.4%,68.9%,83.3%,51.7%,62%,51.9%,83.3%
C/C(=N\NC(=O)CSc1nc2ccccc2c(=O)n1Cc1ccc(S(N)(=O)=O)cc1)c1ccc(F)cc1,105%,102%,102%,98.8%,103%,124%,18.1%,102%,104%,115%
O=C(/C=C/c1ccc(F)cc1)c1ccc(NC(=O)N2CCN(c3cc4c(cc3F)c(=O)c(C(=O)O)cn4C3CC3)CC2)cc1,92.8%,96.1%,100%,98%,82.9%,88.5%,87%,102%,92.4%,115%
O=Cc1ccc(-c2cn3ccnc3c(-c3ccc4ncn(Cc5ccccc5)c4c3)n2)cc1,45.5%,99.5%,88.8%,76.2%,62.2%,57%,74.7%,103%,53.3%,126%
Cc1nc2sccn2c1-c1nc2sccn2c1/C=C1/C(=O)Nc2ccccc21,53.4%,63.1%,67.1%,53.7%,20.5%,4.55% (active),-6.81% (active),39.5%,51.1%,20.1%
COc1cc2c(=O)n(CCN)c3c4cc5c(cc4ccc3c2cc1OC)OCO5,14.2%,-66% (active),-72.1% (active),-51.2% (active),-76.5% (active),49.6%,-7.78% (active),-76.5% (active),-79.3% (active),-0.566% (active)
COc1ccc(-c2cnc3c(-c4cccc5ncccc45)cnn3c2)cc1,50%,0.736% (active),42.7%,4.66% (active),33.9%,24.9%,32.8%,27.2%,18.3%,88.5%
O=S(=O)(NCCNc1nccc(-c2c(-c3cccc(O)c3)nc3occn23)n1)c1ccccc1,93.5%,104%,93.7%,119%,80.6%,80.9%,77.5%,78.9%,93.3%,34.6%
COc1ccc(/C=N/NC(=O)c2cnn3c2NC(c2ccccc2)C3)cc1OC (stereo not given),73.9%,94.1%,75.4%,60%,28.3%,73.2%,42.8%,54.2%,76.2%,45.7%
O=C(Nc1cccc(C2=NCCN2)c1)c1ccc(-c2ccc(C(=O)Nc3cccc(C4=NCCN4)c3)cc2)cc1,73%,84%,93.8%,113%,37.8%,90.9%,60.5%,74.9%,86.2%,43.9%
CC(=O)N1c2ccccc2NC2=C(C(=O)NC2(C)C)C1c1ccco1 (stereo not given),91.2%,96.8%,94.9%,112%,98.4%,67.2%,75.7%,96.5%,93.9%,77.7%
CC1=C(C(=O)/C=C/c2ccc(N(C)C)cc2)C(c2ccccc2)NC(=S)N1 (stereo not given),93.3%,93.8%,103%,106%,108%,96.6%,91%,106%,101%,119%
C#CCNC(=O)[C@]1(C)CC[C@]2(C)CC[C@@H]3C(=CC[C@H]4[C@@]3(C)CC[C@H]3C(C)(C)C(=O)CC[C@]43C)[C@@H]2C1,91%,98.7%,90.9%,101%,97.6%,99.9%,79.8%,91.6%,89.8%,101%
